The source of these data is PubChem BioAssay (NCI).

About 83,000 compounds went through this panel and 20% of them were active in at least one assay; those are over-represented in the sample as a whole.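 Growth was measured after 48 h exposure to one concentration of compound in 96-well plates. Values under 10 count as active.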 Values without a mark were called inactive. Calls of active or inactive are those of the source.

Some test systems named below: HCT-15 colon; HT29 colon; SNB-75 CNS; SNB-19 CNS; U251 CNS; PC-3 prostate; SK-MEL-5 melanoma; UACC-62 melanoma; LOX IMVI melanoma; SK-MEL-28 melanoma; SK-MEL-2 melanoma; EKVX NSCLC; SN12C renal; UO-31 renal; TK-10 renal; ACHN renal; CAKI-1 renal; A498 renal; CCRF-CEM leukemia; MOLT-4 leukemia.
Common to all, as to experiment: NCI-60 one-dose screen, 48 h (100 = growth as untreated, 0 = no growth, -100 = all killed)
Details in all cases: 10 µM unless noted

As for `C#CCOc1ccccc1/C=N/Nc1nc(-c2ccc(Cl)cc2)cs1`, the growth in the test with HCT-15 colon was 104%; with HT29 colon, 106%; in the test with SNB-75 CNS, 92.5%; with SNB-19 CNS, 97.9%; with U251 CNS, 99.2%; in the test on PC-3 prostate, 86.5%. Further, the growth was 98.3% in the test on SK-MEL-5 melanoma; 85.7% in the test with UACC-62 melanoma; 95.1% with LOX IMVI melanoma; 98.1% with SK-MEL-28 melanoma; 102% with SK-MEL-2 melanoma; 77.5% with EKVX NSCLC. Besides, the growth in the test on SN12C renal was 93.8%; in the test on UO-31 renal, 75.9%; with TK-10 renal, 145%; in the test on ACHN renal it was 95.3%; in the test on CAKI-1 renal, 92%; in the test on A498 renal, 81.4%. Besides, the growth in the test on CCRF-CEM leukemia was 96.6%; with MOLT-4 leukemia, 90.8%.
Consider `Oc1[nH]c2ccc(Cl)cc2c1N=Nc1nc(N=Nc2c(O)[nH]c3ccc(Cl)cc23)nc(N2CCOCC2)n1`, for which the growth is 91.6% with HCT-15 colon; 91.1% with HT29 colon; -0.671% (active) in the test on SNB-75 CNS; -9.43% (active) in the test on SNB-19 CNS; 3.81% (active) in the test with U251 CNS; 56.1% in the test with PC-3 prostate. Besides, the growth in the test on SK-MEL-5 melanoma was 46.1%; with UACC-62 melanoma, 51.6%; in the test on LOX IMVI melanoma, 23.2%; in the test with SK-MEL-28 melanoma, 55%; with SK-MEL-2 melanoma, 65.3%; with EKVX NSCLC, 85.2%. Besides, the growth in the test with SN12C renal was 43.9%; with UO-31 renal it was 78.7%; in the test with TK-10 renal, 118%; in the test on ACHN renal it was 74.5%; with CAKI-1 renal, 72%; in the test with A498 renal it was 21.6%. The values for the growth with CCRF-CEM leukemia and in the test on MOLT-4 leukemia were 20.3% and 62.5%, respectively.
In the case of `CC1(C)C=Cc2cc(/C(N)=N/C(N)=N/c3nc4ccccc4s3)ccc2O1`, the growth is 57.7% with HCT-15 colon; 95.1% in the test on HT29 colon; 101% in the test with SNB-75 CNS; 96.6% in the test on SNB-19 CNS; 89.8% in the test on U251 CNS; 34.7% in the test on PC-3 prostate. Also, the growth was 87.9% in the test on SK-MEL-5 melanoma; 96.7% in the test on UACC-62 melanoma; -56.3% (active) in the test with LOX IMVI melanoma; 108% in the test on SK-MEL-28 melanoma; 110% in the test on SK-MEL-2 melanoma; 30.7% in the test on EKVX NSCLC. The growth in the test on SN12C renal is 52.4%; in the test on UO-31 renal, 64.9%; in the test with TK-10 renal it was 113%; with ACHN renal, 88.7%; in the test on CAKI-1 renal, 65.3%; in the test with A498 renal it was 114%. Besides, the values for the growth in the test with CCRF-CEM leukemia and in the test on MOLT-4 leukemia were 46.3% and 61.8%, respectively.
For the compound `Nc1ncc(-c2ccc3ncnc(NCc4ccccc4)c3c2)cn1`, the growth with HCT-15 colon is 42.8%; in the test with HT29 colon, 55.3%; in the test with SNB-75 CNS, 41.2%; with SNB-19 CNS it was 52%; in the test on U251 CNS, 64.1%; in the test with PC-3 prostate, 34.7%. The growth was 48.6% with SK-MEL-5 melanoma; 44.8% in the test with UACC-62 melanoma; 38.6% in the test on LOX IMVI melanoma; 57.6% with SK-MEL-28 melanoma; 71% with SK-MEL-2 melanoma; 23.5% in the test with EKVX NSCLC. In addition, the growth in the test with SN12C renal is 29.5%; in the test on UO-31 renal, 15.1%; with TK-10 renal it was -7.11% (active); with ACHN renal it was 25.2%; with CAKI-1 renal it was 17.4%; in the test on A498 renal, 22.4%. Moreover, the results for the growth in the test on CCRF-CEM leukemia and in the test on MOLT-4 leukemia were 42.3% and 17.7%, respectively.
`CNC(=O)c1cc(N2CCc3cc(NC(=O)Nc4ccc(N5CCOCC5)c(C(F)(F)F)c4)ccc32)ccn1`: the growth with HCT-15 colon was 5.54% (active); in the test with HT29 colon it was 28.5%; with SNB-75 CNS it was 38.6%; with SNB-19 CNS, 23.1%; with U251 CNS it was 29.2%; with PC-3 prostate it was 7.98% (active). The growth in the test with SK-MEL-5 melanoma is 12.9%; in the test on UACC-62 melanoma, -29.8% (active); in the test on LOX IMVI melanoma, 12.5%; with SK-MEL-28 melanoma, 49.8%; in the test with SK-MEL-2 melanoma it was 45.6%; in the test on EKVX NSCLC it was 59.6%. In addition, the growth in the test on SN12C renal was 15%; in the test with UO-31 renal, 16.9%; with TK-10 renal it was 80.8%; in the test with ACHN renal, 26.3%; with CAKI-1 renal, 44.3%; with A498 renal it was 60%. The values for the growth with CCRF-CEM leukemia and in the test with MOLT-4 leukemia were 25.1% and 22.9%, respectively.
As for `Clc1ccc2[nH]cc(-c3cncn3CCc3ccc4c(c3)OCO4)c2c1`, the growth in the test on HCT-15 colon was 72%; with HT29 colon, 70.5%; in the test with SNB-75 CNS it was 73.8%; in the test on SNB-19 CNS, 82.1%; in the test with U251 CNS, 69.9%; in the test on PC-3 prostate it was 51%. Further, the growth in the test on SK-MEL-5 melanoma was 33.8%; in the test with UACC-62 melanoma, 62.3%; in the test with LOX IMVI melanoma, 91.5%; in the test with SK-MEL-28 melanoma it was 93.5%; with SK-MEL-2 melanoma it was 86.4%; with EKVX NSCLC, 48%. For the same compound, the growth was 77% in the test on SN12C renal; 51.9% in the test on UO-31 renal; 96.9% with TK-10 renal; 78.4% in the test on ACHN renal; 35.6% with CAKI-1 renal; 56.3% in the test with A498 renal. Further, the growth in the test with CCRF-CEM leukemia is 64.2%; in the test on MOLT-4 leukemia, 60.4%.
Regarding `CCC(=C(c1ccc(OCCN(C)C)cc1)c1ccc(OCCN(C)C)cc1)c1ccc(Cl)cc1`, the growth in the test with HCT-15 colon is -74.8% (active); with HT29 colon, -38.9% (active); in the test with SNB-75 CNS it was 17.7%; in the test with SNB-19 CNS it was -39.8% (active); in the test with U251 CNS it was -64.5% (active); with PC-3 prostate it was -12.1% (active). Further, the growth was -95.8% (active) with SK-MEL-5 melanoma; -73.6% (active) in the test on UACC-62 melanoma; -98.1% (active) with LOX IMVI melanoma; -83.3% (active) with SK-MEL-28 melanoma; -41.8% (active) in the test on SK-MEL-2 melanoma; 7.78% (active) in the test on EKVX NSCLC. Moreover, the growth with SN12C renal is -33.2% (active); in the test with UO-31 renal it was -71.9% (active); in the test with TK-10 renal it was 60.2%; in the test with ACHN renal, -78.5% (active); with CAKI-1 renal, -53.6% (active); in the test with A498 renal, -23.3% (active). Moreover, the growth was -50.8% (active) in the test with CCRF-CEM leukemia and -50.2% (active) with MOLT-4 leukemia.
Consider `Cn1c(SCC(=O)c2ccco2)nc2ccccc2c1=O`, for which the growth in the test with HCT-15 colon was 84.9%; in the test with HT29 colon, 118%; with SNB-75 CNS, 86.2%; in the test with SNB-19 CNS, 102%; in the test with U251 CNS it was 105%; in the test with PC-3 prostate, 93.6%. In addition, the growth is 98.1% in the test on SK-MEL-5 melanoma; 87% in the test on UACC-62 melanoma; 95.2% in the test with LOX IMVI melanoma; 108% with SK-MEL-28 melanoma; 106% in the test with SK-MEL-2 melanoma; 55.2% in the test on EKVX NSCLC. For the same compound, the growth with SN12C renal was 105%; in the test with UO-31 renal, 68.7%; in the test with TK-10 renal, 146%; with ACHN renal it was 101%; in the test on CAKI-1 renal it was 74.7%; in the test with A498 renal it was 144%. For the same compound, the growth with CCRF-CEM leukemia is 98.8%; with MOLT-4 leukemia, 96%.
